Reference: PubChem BioAssay AID2314 (National Center for Advancing Translational Sciences (NCATS), 2010)
Among all 300,000 compounds or so, about 37,000 (12%) were called active. Many of the other results were omitted from the sample, so actives are more common in it than they were. A number with no mark means an inactive call. No stated cut-off is given here; in the data, active means max response mostly above about 13% (no sharp cut-off); inactive means mostly below about 14%.

Assay: Cycloheximide Counterscreen for Small Molecule Inhibitors of Shiga Toxin; further: read at 38.3 µM for the half of the compounds with a filed dose; 0% is about no effect
Conditions: cell reporter, cycloheximide protein synthesis inhibition counterscreen; active compounds read high

Row | SMILES | max response
1 | Cn1nc(-c2ccccc2)c(CSc2cccc(Cl)c2)c1Cl | -2.67%
2 | COc1cccc(NC(=O)CN(C)C(=O)/C=C/c2cc(OC)ccc2OC)c1 | -0.59%
3 | O=C(Cc1cccc2ccccc12)NCCC1=CCCCC1 | -2.35%
4 | O=C(Cc1ccc(F)cc1)N/N=C/c1ccc2c(c1)OCO2 | 14.7%
5 | O=C1COc2ccc(C(=O)COC(=O)C3CC(O)CN3S(=O)(=O)c3ccc(Cl)cc3)cc2N1 (stereo not drawn) | -1.44%
6 | COCCOC1CCN(C(=O)c2ccc(OC)c(OC3CCN(C(C)C)CC3)c2)CC1 | -2.04%
7 | O=C(NCC1CCC(C(=O)O)CC1)OCc1ccccc1 (stereo not drawn) | -2.25%
8 | COCCCn1c(-c2cccs2)nc2nc3ccccc3nc21 | 8.97%
9 | Cc1ccc(N2C(=O)C3C(c4ccccc4)(C2=O)C3(c2ccccc2)c2ccccc2)cc1 (stereo not drawn) | -4.14%
10 | Cc1ccc2cccc(OCCCOc3ccccc3CO)c2n1 | 13.2% (active)
11 | O=C(O)c1cccc(S(=O)(=O)Nc2ccc(O)cc2Sc2nc3ccccc3s2)c1 | 4.69%
12 | Cc1cccc(N2CCN(C(=O)c3cccc(N4C(=O)C5C6C=CC(C6)C5C4=O)c3)CC2)c1C (stereo not drawn) | -6.3%
13 | Cc1ccnc(NC(=O)CCC(=O)N(CC(=O)NCc2ccccc2)Cc2ccco2)c1 | -2.62%
14 | Cc1ccc(/C=C/C(=O)Nc2ccc([N+](=O)[O-])c(NC(=O)/C=C/c3ccc(C)o3)c2)o1 | -2.46%
15 | Cc1ccc(N(C(=O)c2snc(C(N)=O)c2N)C(C(=O)NCC2CCCO2)c2c[nH]c3ccccc23)cc1 (stereo not drawn) | -1.6%
16 | CC(=O)Nc1ccccc1C(=O)OCC(=O)c1cccc2ccccc12 | 7.37%
17 | Cc1nc(C)c(-c2nnc(-c3cccc(S(=O)(=O)N(C)C)c3)o2)cc1C(=O)NN | -1.43%
18 | N#Cc1ccc(CSc2nnc3ccccn23)cc1 | 5.39%
19 | O=C(CN1CCN(c2ccccn2)CC1)NCc1cccs1 | -3.83%
20 | CN(CC(=O)Nc1ccc(Cl)cc1)C(=O)CNC(=O)c1ccc2ccccc2c1 | 24.6% (active)
21 | CNC(=O)N1c2ccccc2C=Cc2ccccc21 | -2.75%
22 | Cn1c(=O)c2c(SCC(=O)NCC3CCCO3)nc(CC(C)(C)C)nc2n(C)c1=O (stereo not drawn) | 0.724%
23 | O=C(c1ccc2ccccc2n1)N1CCN(c2ccccc2Cl)CC1 | 25.6% (active)
24 | CCC(C)NC(=O)c1cc(Cl)ccc1OC (stereo not drawn) | 5.03%
25 | S=C(Nc1cccnc1)Nc1ccccn1 | -1.56%

Row | SMILES | max response
26 | C/C(=N\NC(=O)CC(C)C)c1c(C(F)(F)F)[nH]n(-c2nc3ccccc3s2)c1=O | 35.6% (active)
27 | CCOC(=O)c1ccccc1N1C(=O)C2Sc3[nH]c(=O)sc3C(/C=C/c3ccccc3)C2C1=O (stereo not drawn) | -1.12%
28 | C=CCOc1ccc(/C=C2/C(=O)ON=C2C)cc1OCC | -0.862%
29 | N/C(=N\OC(=O)COc1ccc([N+](=O)[O-])cc1)c1ccc(Br)cc1 | 6.76%
30 | COc1ccc2c3c(c(=O)oc2c1OCC(=O)C(C)(C)C)CCCC3 | 35% (active)
31 | COc1ccc(COCC(O)CN2CCC(C(N)=O)CC2)cc1 (stereo not drawn) | -2.46%
32 | Cc1cccc(NS(=O)(=O)c2ccc(-c3cnc(C4CC4)o3)cc2)c1 | -3%
33 | COc1ccc(NC(=O)c2c(SC)nsc2SC)cc1 | -1.45%
34 | Cc1cc2nc(SCCN3CCOCC3)[nH]c2cc1C | 32.3% (active)
35 | COc1ccc(C(=O)C2CCCN(C(=O)c3cc(C)on3)C2)cc1F (stereo not drawn) | 1.02%
36 | CCCCC(=O)Nc1cc(C)c2c(=O)oc3ccccc3c2n1 | 10.7%
37 | C/C(=N\NC(=O)c1ccc(NS(=O)(=O)c2cccs2)cc1)c1ccc2ccccc2c1 | 7.4%
38 | Cc1onc(-c2ccccc2)c1C(=O)N1CCN(S(=O)(=O)c2ccccc2C(F)(F)F)CC1 | 10.2%
39 | COc1ccc(Cc2nnc(NC(=O)c3cc(OC)c(OC)c(OC)c3)s2)cc1OC | -3.75%
40 | COc1ccc(NC(=O)CCS(=O)(=O)c2cc3c(cc2Cl)NC(=O)CO3)cc1OC | -10.6%
41 | Cc1cccc(NC(=S)NCCc2ccc(F)cc2)c1C | 6.6%
42 | N#Cc1c(-c2cccs2)nc(SCC(=O)c2ccc(Br)cc2)[nH]c1=O | 2.73%
43 | COc1cc(OC)cc(-c2nc(=S)n3ccsc3n2)c1 | -1.36%
44 | O=C(Nc1ccn(Cc2ccccc2)n1)c1n[nH]c([N+](=O)[O-])c1Cl | 47.7% (active)
45 | Cc1onc(C(=O)NCc2ccc(F)cc2)c1[N+](=O)[O-] | 4.59%
46 | COC(=O)C(C(=O)Nc1cccc(C)n1)C1CCCCCC1 (stereo not drawn) | 0.569%
47 | CCCCC(=O)Nc1nnc(S(=O)(=O)N(C)Cc2ccco2)s1 | 12%
48 | COc1ccc2c(c1)C(c1cccs1)=NNC(c1cccnc1)=N2 | 18.1%
49 | Cc1cc(OCc2cc(C(=O)NCc3cc(C(C)C)no3)no2)cc(C)c1Cl | 72.4% (active)
50 | O=C1CCN(CCCc2ccccc2)CCN1CCO | -4.59%

Row | SMILES | max response
51 | CC(Oc1ccc(F)cc1)C(=O)N1CCN(c2ncccn2)CC1 (stereo not drawn) | -2.63%
52 | Cc1nnc(NC(=O)CCCOc2ccccc2)s1 | -3.73%
53 | O=C(N/N=C/c1ccc(OCc2ccccc2)cc1)c1ccc(O)cc1 | 18.7%
54 | COC(=O)C1(C)NC(c2ccccc2OC)C2C(=O)N(c3ccccc3)C(=O)C21 (stereo not drawn) | -3.69%
55 | COc1ccccc1-n1nnnc1S(=O)(=O)Cc1ccc(Cl)cc1 | 16.8% (active)
56 | CC(C)C[C@@H](NC(=O)[C@H]1CCCN1C(=O)Cc1ccccc1)C(N)=O | 8.92%
57 | CC1CCN(c2c(NCc3ccc(C(=O)NCc4ccccc4)cc3)c(=O)c2=O)CC1 | 3.3%
58 | COc1ccc(CCNC(=O)C(=O)NCC2OCCN2S(=O)(=O)c2ccc(OC)c(C)c2)cc1 (stereo not drawn) | 0.773%
59 | O=C(c1ccc(F)cc1)n1c(=S)nc2ccccn21 | 53.4% (active)
60 | CC(C)[C@H](NC(=O)N1CCn2c1nc1ccccc12)C(=O)NCCc1ccccc1 | 11.9%
61 | CCc1ccc(C(CNc2nc(C(F)(F)F)nc3ccccc23)N(C)C)cc1 (stereo not drawn) | -6.3%
62 | C=C(C)C1CC=C(C)C(O)C1 (stereo not drawn) | 7.86%
63 | Nc1nc(NCC2CCCO2)nc(Nc2ccccc2F)c1[N+](=O)[O-] (stereo not drawn) | -2.31%
64 | COc1ccc2oc(=N)c(C(=O)Nc3ccc(Br)cc3)cc2c1 | -2.54%
65 | O=C(NCc1ccco1)C(=O)c1cn(CC(=O)N2CCCCCC2)c2ccccc12 | 2.39%
66 | CCOc1cc(NC(=S)NCc2ccco2)c(OCC)cc1NC(=O)c1ccco1 | 6.2%
67 | O=C(NCC1CCCO1)c1cc2c([nH]c3ccccc32)c(-c2ccc(F)cc2)n1 (stereo not drawn) | -1.44%
68 | O=C(Nc1ccc(Cl)cc1)/C(=C1\CCCN1)[N+](=O)[O-] | 5.78%
69 | COc1ccc(CCNC(=O)CCCCCNC(=O)N2CCn3c2nc2ccccc23)cc1OC | -1.5%
70 | CCOc1ccc(S(=O)(=O)Nc2nc3cc(OC)ccc3s2)cc1 | -4.35%
71 | Cc1csc(NC(=O)Nc2ccccc2[N+](=O)[O-])n1 | 40.4% (active)
72 | O=C(COC(=O)c1ccco1)NCc1ccc(Cl)cc1 | 4.34%
73 | COCCn1cnc2c1c(=O)n(Cc1ccc(Br)cc1)c(=O)n2Cc1ccccc1 | -1.88%
74 | C=CCn1cc(Cl)cc(C(=O)Nc2ccccc2)c1=O | 14.1% (active)
75 | COc1ccc(-c2nn(-c3ccccc3)cc2/C=C\C(=O)N2CCOCC2)cc1[N+](=O)[O-] | -1.53%

Row | SMILES | max response
76 | CCN(CC)S(=O)(=O)c1ccc(-c2cn3ccc(C)cc3n2)cc1 | 45.6% (active)
77 | Cc1cccc(C(=O)Nc2ccccc2C(=O)NCc2cccnc2)c1 | -1.87%
78 | O=C(NCC1CC1)C1(C(F)(F)F)C/C(=C\CCO)CCCO1 (stereo not drawn) | -3.88%
79 | COc1ccc(NC(=O)COC(=O)c2ccncc2)c(OC)c1 | 0.0404%
80 | Cc1ccc(Nc2nc(N)nc(CN3CCN(Cc4ccccc4)CC3)n2)cc1Cl | -3.89%
81 | O=C(NC(=S)Nc1ccc(Cl)cc1Cl)C1CC1 | 39.5% (active)
82 | Cc1ccc(C(=O)NCCNS(=O)(=O)c2ccccc2)cc1 | -4.96%
83 | Cc1ccc2c(c1)N(CC(=O)NCCc1ccc(Cl)cc1)C(=O)c1cccnc1O2 | -1.47%
84 | CC(=O)N1CCCc2cc(S(=O)(=O)N3CCCC(C(=O)NCc4ccc(Cl)cc4)C3)ccc21 (stereo not drawn) | -1.26%
85 | COc1ccc(-c2ccc(CCC(=O)O)n2NC(=O)c2ccc(C(C)(C)C)cc2)cc1 | 15.2%
86 | CN(CCOc1ccccc1)C(=O)c1cc(COc2c(F)cccc2F)on1 | 15.4%
87 | COc1ccccc1CNS(=O)(=O)c1c(C)[nH]c(C)c1C(=O)N1CCCCC1 | 11%
88 | Cc1ccc(C)c(N2C(=O)CS/C2=N\NC(=O)c2ccccc2Cl)c1 | -3.78%
89 | O=C(O)c1ccccc1CSc1nc2ccccc2s1 | 34% (active)
90 | C=CCNC(=S)N/N=C/c1ccc(OCc2ccccc2)cc1 | -1.7%
91 | Cn1c(CNc2nc(-c3ccccc3)cs2)nnc1SCC(=O)c1ccccc1 | -2.68%
92 | O=C(CN1C(=O)/C(=C\c2ccccc2F)SC1=S)Nc1nc2ccccc2s1 | 47.4% (active)
93 | CC(C)(C)c1ccccc1NC(=O)CN1C(=O)NC2(CCCC2)C1=O | -4.11%
94 | O=C(CSc1nnc(-c2ccncc2)o1)NCc1ccc(Cl)cc1 | -4.87%
95 | O=C(NN=C1CCC(=NNC(=O)c2cccnc2)CC1)c1cccnc1 | 22.4% (active)
96 | CN(C)/C=N/c1cc(=O)n(C)c(=O)n1CC1CC1 | -3.74%
97 | CCC(NC(=O)c1cc(COc2ccc(F)c(F)c2)on1)c1ccncc1 (stereo not drawn) | 33.7% (active)
98 | Cc1ccc(C2CCN(C(=S)Nc3cccc(Cl)c3)C2)cc1 (stereo not drawn) | 23.2% (active)
